# Test results taken from PubChem BioAssay.
# Values joined by “and” are separate entries in the source; they are usually repeats but may differ in a detail not shown here. Equal values may be shown once. For some of these results: Potency and affinity values are given separately. Active and inactive are the calls of the source. Cut-off read from the data, not from the text of the source, unless noted: active = parasite load remaining mostly below about 12% (no sharp cut-off); inactive = mostly above about 10%.
# Experiments:
# [1] = differential killing of epithelial or mesenchymal cells, primary screen, imaging, PC-3E GFP, TEM4-18 mCherry, co-culture (AID 1345086;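 active = compounds killing one labelled cell type while sparing the other, by normalised counts and ratio limits, not self-fluorescent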;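 for all read-outs here: cells exposed to compound for 72 h before imaging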;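 for red/green cell ratio (normalised): normalised mesenchymal count divided by normalised epithelial count so high means epithelial killing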); conditions: imaging cell counts, at 1 µM; for red/green cell ratio (normalised): actives lie on both sides, counts scaled to control wells, 1 = unselective
# [2] = sensitizers of A549 cells to miR-34 induction, primary screen, imaging, A549 dox-inducible miR-34, nuclei and caspase counts (AID 1347080;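 active = compounds whose cell count with miR-34 switched on is under 0.7 times the count with it off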); conditions: A549 miR-34 inducible, Hoechst nuclei count, 48 h
# [3] = target: Mitogen-activated protein kinase 7 (Homo sapiens) (UniProt Q13164); assay: ERK5 transactivation activators in reporter cells, primary screen, cell-based, HTS (AID 1508626;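 active = luciferase signal above three times the same-plate solvent-only control wells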;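 note: luciferase driven by Gal4-ERK5 fusion binding five Gal4 sites before minimal TATA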); conditions: HeLa Gal4-ERK5 transactivation, 18 h, at 5 µM, stronger effect = higher value
# [4] = polyglutamine-triggered caspase-3 activation inhibitors, cell-based (AID 1583); conditions: polyglutamine-induced caspase-3 activation, cell assay; stronger effect = higher value;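 tested at 10 µM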
# [5] = suppressors of polyQ aggregation in yeast, 75Q-TubU reporter (AID 1593); conditions: Yeast 75Q polyglutamine aggregation reporter
# [6] = rescue of polyQ-huntingtin neuronal dysfunction in worms, whole organism, C. elegans mechanosensory neurons, N-terminal huntingtin (AID 1599); conditions: touch response, stronger effect = higher value
# [7] = inhibitors of mitochondrial cytochrome c release, biochemical, purified mitochondria (AID 1603); conditions: stronger effect = lower value;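 note: mouse liver mitochondria challenged with calcium chloride; signal normalized to the plate average as 100%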
# [8] = inhibitors of polyQ protein aggregation (AID 1604); conditions: polyglutamine-induced protein aggregation inhibition assay; stronger effect = higher value; tested at 2.5 µM
# [9] = enhancers of glutamate uptake in motor neurons, MN-1 cell line (AID 1612); conditions: MN-1 motor neuron cells, stronger effect = higher value;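 note: tested at 1 µM final; 0% = mean of DMSO vehicle wells on each plate; positive means more glutamate uptake than control and negative means less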
# [10] = reducers of polyQ inclusions in PC12 cells, cell-based, NGF-treated PC12, GFPQ80 (AID 1614); conditions: PC12 NGF-treated GFP-polyQ80 inclusion reduction;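 note: lower means fewer inclusions and 0 means no inclusions at all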
# [11] = suppressors of polyglutamine aggregation in yeast, 75Q-TubH (AID 1616); conditions: S. cerevisiae 75Q-TubH polyglutamine aggregation suppression; stronger effect = higher value
# [12] = liver-stage malaria parasite growth inhibition, primary screen, cell-based, HepG2, luciferase luminescence, HepG2 viability (AID 624349);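 note: 100% = mean of DMSO negative control wells on the same plate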; conditions: P. berghei liver stage in HepG2, luciferase luminescence, concentration not given here; parasite load remaining: stronger effect = lower value; viability: measured here: HepG2 viability without parasites
# [13] = target: NAD(+) hydrolase SARM1 (Homo sapiens) (UniProt Q6SZW1); assay: SARM1 TIR NADase inhibitors, cell lysate, NAD-Glo luminescence (AID 1508614;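 active = compound whose remaining NAD level is above about 45 nM, limit read from the data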;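 note: higher remaining NAD means stronger inhibition of SARM1 NADase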); conditions: SAM-TIR HEK293T lysate NADase, at 1 µM, stronger effect = higher value
# [14] = measured here: epithelial PC-3E GFP cell survival
# [15] = measured here: mesenchymal TEM4-18 mCherry cell survival
# [16] = stronger effect = lower value, cell number ratio, induced over uninduced
# [17] = measured here: relative caspase fold change +Dox/-Dox
# [18] = measured here: total cells with miR-34 induction, stronger effect = lower value
# [19] = measured here: total cells without miR-34 induction
# Sequence of Mitogen-activated protein kinase 7 (Homo sapiens) (Q13164 whole entry, looked up, the tested form may be a part): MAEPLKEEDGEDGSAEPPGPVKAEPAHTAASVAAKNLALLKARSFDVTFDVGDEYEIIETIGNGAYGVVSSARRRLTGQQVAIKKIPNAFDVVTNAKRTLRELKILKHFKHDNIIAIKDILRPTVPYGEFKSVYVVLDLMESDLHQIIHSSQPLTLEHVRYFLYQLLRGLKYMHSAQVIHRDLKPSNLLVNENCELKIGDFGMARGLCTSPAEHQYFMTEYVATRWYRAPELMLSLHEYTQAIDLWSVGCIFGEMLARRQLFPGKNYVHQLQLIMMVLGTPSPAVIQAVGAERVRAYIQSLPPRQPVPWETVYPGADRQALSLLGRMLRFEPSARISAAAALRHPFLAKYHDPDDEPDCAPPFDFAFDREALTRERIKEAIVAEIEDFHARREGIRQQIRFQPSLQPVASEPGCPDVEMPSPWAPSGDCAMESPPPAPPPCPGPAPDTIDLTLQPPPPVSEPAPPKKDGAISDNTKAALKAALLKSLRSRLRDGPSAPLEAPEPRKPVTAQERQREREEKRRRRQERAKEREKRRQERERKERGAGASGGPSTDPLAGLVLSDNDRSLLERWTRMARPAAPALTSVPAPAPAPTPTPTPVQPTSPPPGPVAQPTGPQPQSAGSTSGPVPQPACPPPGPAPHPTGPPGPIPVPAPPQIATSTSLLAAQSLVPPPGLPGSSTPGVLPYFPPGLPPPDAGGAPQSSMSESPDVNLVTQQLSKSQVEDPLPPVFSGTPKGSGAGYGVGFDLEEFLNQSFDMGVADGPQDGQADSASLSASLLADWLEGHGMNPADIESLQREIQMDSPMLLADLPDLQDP
# Sequence of NAD(+) hydrolase SARM1 (Homo sapiens) (Q6SZW1 whole entry, looked up): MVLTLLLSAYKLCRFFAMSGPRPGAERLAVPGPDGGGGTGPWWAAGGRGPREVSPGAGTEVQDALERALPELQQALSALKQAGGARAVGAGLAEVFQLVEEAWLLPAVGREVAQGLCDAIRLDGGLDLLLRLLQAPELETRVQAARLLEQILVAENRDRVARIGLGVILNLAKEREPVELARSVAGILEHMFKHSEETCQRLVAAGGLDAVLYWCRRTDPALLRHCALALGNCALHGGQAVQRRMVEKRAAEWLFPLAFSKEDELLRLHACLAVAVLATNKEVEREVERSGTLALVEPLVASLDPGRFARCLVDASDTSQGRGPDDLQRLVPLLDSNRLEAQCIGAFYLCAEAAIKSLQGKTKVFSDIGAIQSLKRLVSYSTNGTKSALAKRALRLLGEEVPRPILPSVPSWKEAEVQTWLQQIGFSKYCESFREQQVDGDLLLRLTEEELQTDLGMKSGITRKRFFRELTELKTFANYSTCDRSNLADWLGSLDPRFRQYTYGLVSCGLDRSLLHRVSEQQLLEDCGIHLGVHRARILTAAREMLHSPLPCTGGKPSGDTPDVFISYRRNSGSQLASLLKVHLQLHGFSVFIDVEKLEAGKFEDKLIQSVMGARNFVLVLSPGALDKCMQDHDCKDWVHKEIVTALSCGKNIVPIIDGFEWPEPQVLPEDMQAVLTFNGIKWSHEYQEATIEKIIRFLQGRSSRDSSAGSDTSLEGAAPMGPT
Structure (SMILES),red/green cell ratio (normalised) [1],"normalised cell number [1, 14]","normalised cell number [1, 15]","fold change [2, 16]","fold change [2, 17]","cell count [2, 18]","cell count [2, 19]",luciferase signal [3],inhibition [4],score [5],rescue above control [6],cytochrome c release ratio [7],inhibition of aggregation [8],glutamate uptake change [9],inclusion score [10],aggregation suppression score [11],parasite load remaining [12],viability [12],remaining NAD [13]
C[C@H]1CC2C3CCC4=CC(=O)C=C[C@]4(C)[C@@]3(F)[C@@H](O)C[C@]2(C)[C@@]1(O)C(=O)COP(=O)(O)O (stereo partly specified),1.28 (inactive),1.37,1.75,0.873 (inactive),1.02,6310,7220,92 AU (inactive),–,–,–,–,–,–,–,–,–,–,–
CC(C)[C@@H]1CC[C@@H](C)C[C@H]1O,0.86 (inactive),0.91,0.79,0.95 (inactive),2.52,12500,13100,44 AU (inactive),18.8%,1.2,5.72,0.66,80.3%,2.2%,1,1.36,176% (inactive) and 64.4% (inactive),87.7% and 95.6%,10 nM (inactive)
Nc1ccc(S(=O)(=O)[O-])cc1.Nc1ccc(S(=O)(=O)[O-])cc1.[Zn+2],0.95 (inactive),1.26,1.2,0.91 (inactive),2.98,11500,12600,56 AU (inactive),–,–,–,–,–,–,–,–,34.7% (inactive),93.6%,–
COc1ccc(C[C@H](N)C(=O)N[C@@H]2[C@@H](CO)OC(n3cnc4c(N(C)C)ncnc43)[C@@H]2O)cc1 (stereo partly specified),1 (inactive),0.94,0.94,1.05 (inactive),1.45,385,366,–,52.2%,1.68,-10.3,1.17,54%,15.3%,–,1.32,54.7% (inactive) and 3.3% (inactive),40.9% and 70.7%,–
CC(C)(CO)C(O)C(=O)NCCCO (stereo unspecified),1.08 (inactive) and 0.9 (inactive),1.14 and 1.02,1.23 and 0.92,0.911 (inactive),4.72,11800,13000,68 AU (inactive),–,–,–,–,–,–,–,–,56.4% (inactive),105%,–
CC(C)CC1C(=O)N2CCC[C@H]2C2(O)O[C@](NC(=O)C3C=C4c5cccc6[nH]c(Br)c(c56)C[C@H]4N(C)C3)(C(C)C)C(=O)N12 (stereo partly specified),1.32 (inactive),0.91,1.21,0.852 (inactive),1.96,9430,11100,–,2.51%,1.5,6.29,4.55,72.4%,-22%,2.5,1.46,49.3% (inactive) and 20% (inactive),70.8% and 87%,–
C[C@H](N[C@@H](CCc1ccccc1)C(=O)O)C(=O)N1Cc2ccccc2C[C@H]1C(=O)O,0.82 (inactive),1.1,0.91,0.868 (inactive),0.983,8350,9630,–,–,–,–,–,–,–,–,–,–,–,10 nM (inactive)
CC(=O)O[C@]1(C(C)=O)CCC2C3C[C@H](C)C4=CC(=O)CC[C@]4(C)C3CC[C@@]21C (stereo partly specified),1.21 (inactive),1.07,1.3,0.945 (inactive),3.26,8680,9190,–,28.3%,0.63,2.76,1.2,59.1%,30.6%,2.5,0.615,76.4% (inactive) and 20.6% (inactive),71.8% and 85.5%,–
CC(=O)OCC(=O)[C@@]1(O)[C@H](OC(C)=O)CC2C3CCC4=CC(=O)C=C[C@]4(C)[C@@]3(F)[C@@H](O)C[C@@]21C (stereo partly specified),1.19 (inactive),0.98,1.17,0.86 (inactive),3.23,7630,8870,–,-24%,1.15,19.5,1.31,89.7%,9.09%,2.5,0.805,160% (inactive) and 64.8% (inactive),67.1% and 85.5%,–
C[C@]12CCC3c4ccc(O)cc4CCC3C1C[C@@H](O)[C@@H]2O (stereo partly specified),0.95 (inactive),1,0.95,0.868 (inactive),1.18,11100,12800,–,-10.9%,0.64,0.35,0.85,84.5%,-5.15%,2,0.718,84.5% (inactive) and 67.1% (inactive),72.3% and 96.2%,–
O=C1O[C@@H](CO)[C@H](O)[C@@H](O)[C@@H]1O,1.05 (inactive),0.98,1.02,0.946 (inactive),2.61,12000,12600,–,-15.4%,1.29,7.61,0.98,50.7%,-5.06%,2,1.09,176% (inactive) and 30.6% (inactive),83.8% and 96.7%,–
C[C@]12CCC(=O)C=C1CCC1C2[C@@H](O)C[C@@]2(C)C1CC[C@]2(O)C(=O)COC(=O)CCC(=O)O (stereo partly specified),1.43 (inactive),0.86,1.23,0.766 (inactive),0.842,7240,9450,–,7.51%,1.55,-3.62,1.58,37.2%,-0.65%,2,1.36,137% (inactive) and 66.7% (inactive),78.6% and 93.3%,–
Cn1nnnc1SCC1=C(C(=O)O)N2C(=O)C(NC(=O)C(O)c3ccccc3)C2SC1 (stereo unspecified),0.9 (inactive),1.03,0.93,0.886 (inactive),4.15,11200,12600,–,15.1%,1.62,-1.89,1.02,39.4%,14.2%,2,1.25,39.2% (inactive),86%,–
C[C@H](CCC(=O)O)[C@H]1CCC2C3C(=O)CC4CC(=O)CC[C@]4(C)C3CC(=O)[C@@]21C (stereo partly specified),1.22 (inactive),1.21,1.47,0.851 (inactive),1.32,10500,12400,–,12.1%,1.59,-5.38,1.29,91.6%,7.41%,2,1.06,101% (inactive) and 58% (inactive),69.6% and 86.9%,–
C[C@]12CCC(=O)C=C1CCC1C2[C@@H](O)C[C@@]2(C)C1CC[C@]2(O)C(=O)CO (stereo partly specified),1.04 (inactive),1.28,1.34,0.949 (inactive),3.13,7100,7490,–,5.24%,1.39,-4.34,1.36,63.4%,10.6%,2,1.61,94% (inactive),99.2%,–
CN[C@@H]1C(OC2[C@H](O[C@H]3[C@H](O)[C@@H](O)[C@H](N=C(N)N)[C@@H](O)[C@@H]3N=C(N)N)OC(C)[C@]2(O)CO)OC(CO)C(O)C1O (stereo partly specified),1.34 (inactive),1.05,1.41,0.819 (inactive),1.34,10800,13200,–,-7.45%,1.24,1.04,0.93,82.2%,-1.61%,2,1.17,87.5% (inactive) and 63.1% (inactive),69.8% and 93.3%,–
